Columns and labels:
Assay in all cases: universal protein binding microarray (PBM); transcription factors of Arabidopsis thaliana; high values mean tight binding
GST-ANAC092(1-176) = molecular target: T1, GST-ANAC092(1-176) (Arabidopsis thaliana, UniProt Q9FKA0 1-176); conditions: protein: recombinant; tags: GST; chain copies: 2; dsDNA, one strand shown
T1 sequence: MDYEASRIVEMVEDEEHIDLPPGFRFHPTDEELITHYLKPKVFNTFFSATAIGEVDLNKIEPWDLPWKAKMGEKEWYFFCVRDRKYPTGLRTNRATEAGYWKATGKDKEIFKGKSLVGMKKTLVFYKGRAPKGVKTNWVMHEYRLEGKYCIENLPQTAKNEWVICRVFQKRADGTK
How it was run: (§1)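 GST-tagged proteins (NAC-domain, full-length or DNA-binding-domain) were induced in cells, with zinc acetate supplied for zinc-finger proteins, then purified on glutathione–Sepharose 4B. Each was tested in duplicate at 200 to 500 nM final on custom all-10-mer Agilent 4 × 180K arrays rendered double-stranded by primer extension. The binding value is the normalised enrichment score (E-score) across gapped and ungapped 8-mers.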

GST-NTL6(1-168) = GST-NTL6(1-168) (Arabidopsis thaliana, UniProt Q9SCK6 1-168); conditions: protein: recombinant; tags: GST; chain copies: 2; dsDNA, one strand shown
Sequence of GST-NTL6(1-168) (Q9SCK6 1-168): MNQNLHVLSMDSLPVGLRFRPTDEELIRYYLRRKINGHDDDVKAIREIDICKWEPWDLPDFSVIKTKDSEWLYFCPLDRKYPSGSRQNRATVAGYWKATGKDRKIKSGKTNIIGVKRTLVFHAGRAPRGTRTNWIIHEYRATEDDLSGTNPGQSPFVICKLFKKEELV
How it was run: as §1

GST-ANAC019 NAC domain = molecular target: T2, GST-ANAC019 NAC domain (Arabidopsis thaliana, UniProt Q9C932 14-162); conditions: protein: recombinant; tags: GST; chain copies: 2; dsDNA, one strand shown
T2 sequence: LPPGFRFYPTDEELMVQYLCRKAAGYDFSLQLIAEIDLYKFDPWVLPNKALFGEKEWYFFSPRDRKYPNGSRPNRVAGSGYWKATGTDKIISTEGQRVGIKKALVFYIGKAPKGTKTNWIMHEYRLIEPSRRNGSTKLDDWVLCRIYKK
How it was run: as §1

GST-ATAF1 NAC domain = molecular target: T3, GST-ATAF1 NAC domain (Arabidopsis thaliana, UniProt Q39013 7-158); conditions: protein: recombinant; tags: GST; chain copies: 2; dsDNA, one strand shown
T3 sequence: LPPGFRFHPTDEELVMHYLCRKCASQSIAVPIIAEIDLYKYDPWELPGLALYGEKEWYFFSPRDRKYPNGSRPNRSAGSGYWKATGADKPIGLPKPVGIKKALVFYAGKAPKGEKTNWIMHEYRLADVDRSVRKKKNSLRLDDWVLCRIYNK
How it was run: as §1

[1] = molecular target: T4, GST-ANAC092(1-285) full length (Arabidopsis thaliana, UniProt Q9FKA0 1-285); conditions: protein: recombinant; tags: GST; chain copies: 2; dsDNA, one strand shown
T4 sequence: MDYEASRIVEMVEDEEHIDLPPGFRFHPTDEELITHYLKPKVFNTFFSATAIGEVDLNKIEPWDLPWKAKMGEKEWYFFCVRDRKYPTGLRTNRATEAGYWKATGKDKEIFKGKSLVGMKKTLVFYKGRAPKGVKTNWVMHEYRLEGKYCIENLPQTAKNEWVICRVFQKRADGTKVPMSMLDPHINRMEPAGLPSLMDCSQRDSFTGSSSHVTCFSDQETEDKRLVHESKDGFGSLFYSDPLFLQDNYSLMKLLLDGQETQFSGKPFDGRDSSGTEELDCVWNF
How it was run: as §1

GST-NST2(1-184) = molecular target: T5, GST-NST2(1-184) (Arabidopsis thaliana, UniProt Q9M274 1-184); conditions: protein: recombinant; tags: GST; chain copies: 2; dsDNA, one strand shown
T5 sequence: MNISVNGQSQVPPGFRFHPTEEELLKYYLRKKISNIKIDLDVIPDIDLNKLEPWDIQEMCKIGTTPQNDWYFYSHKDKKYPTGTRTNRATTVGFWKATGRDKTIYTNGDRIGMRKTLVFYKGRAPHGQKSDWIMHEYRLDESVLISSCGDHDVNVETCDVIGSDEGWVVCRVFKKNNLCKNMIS
How it was run: as §1

GST-NTL8 NAC domain = molecular target: T6, GST-NTL8 NAC domain (Arabidopsis thaliana, UniProt Q9XIN7 14-156); conditions: protein: recombinant; tags: GST; chain copies: 2; dsDNA, one strand shown
T6 sequence: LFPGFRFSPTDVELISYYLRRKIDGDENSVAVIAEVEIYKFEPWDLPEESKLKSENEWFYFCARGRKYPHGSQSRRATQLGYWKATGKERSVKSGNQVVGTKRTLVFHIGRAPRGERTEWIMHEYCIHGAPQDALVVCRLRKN
How it was run: as §1

GST-SND1(1-203) = molecular target: T7, GST-SND1(1-203) (Arabidopsis thaliana, UniProt Q9LPI7 1-203); conditions: protein: recombinant; tags: GST; chain copies: 2; dsDNA, one strand shown
T7 sequence: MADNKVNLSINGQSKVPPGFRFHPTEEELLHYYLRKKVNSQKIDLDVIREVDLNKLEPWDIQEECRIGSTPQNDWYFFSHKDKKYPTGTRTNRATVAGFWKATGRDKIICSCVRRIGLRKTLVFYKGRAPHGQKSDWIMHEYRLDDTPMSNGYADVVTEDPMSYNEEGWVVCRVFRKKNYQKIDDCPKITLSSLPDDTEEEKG
How it was run: as §1

GST-VND7 NAC domain = molecular target: T8, GST-VND7 NAC domain (Arabidopsis thaliana, UniProt Q9C8W9 9-158); conditions: protein: recombinant; tags: GST; chain copies: 2; dsDNA, one strand shown
T8 sequence: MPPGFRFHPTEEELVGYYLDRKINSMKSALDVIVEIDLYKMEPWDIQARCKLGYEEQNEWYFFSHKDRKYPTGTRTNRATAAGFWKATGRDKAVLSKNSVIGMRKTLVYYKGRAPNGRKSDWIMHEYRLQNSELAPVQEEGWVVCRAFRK
How it was run: as §1

GST-WRKY1(266-371) = GST-WRKY1(266-371) (Arabidopsis thaliana, UniProt Q9SI37 266-371); conditions: protein: recombinant; tags: GST; dsDNA, one strand shown
Sequence of GST-WRKY1(266-371) (Q9SI37 266-371): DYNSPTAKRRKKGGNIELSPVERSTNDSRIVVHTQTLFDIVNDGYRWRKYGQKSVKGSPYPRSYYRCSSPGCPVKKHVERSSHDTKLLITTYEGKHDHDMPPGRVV
How it was run: as §1

GST-VND3 NAC domain = molecular target: T9, GST-VND3 NAC domain (Arabidopsis thaliana, UniProt Q9FH59 12-162); conditions: protein: recombinant; tags: GST; chain copies: 2; dsDNA, one strand shown
T9 sequence: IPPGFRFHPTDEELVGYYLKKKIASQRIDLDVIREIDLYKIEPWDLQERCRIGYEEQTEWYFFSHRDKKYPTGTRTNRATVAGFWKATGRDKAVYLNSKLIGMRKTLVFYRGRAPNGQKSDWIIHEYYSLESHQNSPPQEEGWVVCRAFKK
How it was run: as §1

GST-ANAC055(1-171) = molecular target: T10, GST-ANAC055(1-171) (Arabidopsis thaliana, UniProt Q9LDY8 1-171); conditions: protein: recombinant; tags: GST; chain copies: 2; dsDNA, one strand shown
T10 sequence: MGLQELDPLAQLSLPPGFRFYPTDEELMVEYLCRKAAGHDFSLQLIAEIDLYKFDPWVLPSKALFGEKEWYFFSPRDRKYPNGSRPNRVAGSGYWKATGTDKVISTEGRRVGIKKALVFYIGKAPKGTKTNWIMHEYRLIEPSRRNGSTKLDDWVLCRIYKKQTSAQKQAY
How it was run: as §1

GST-NAP(1-166) = molecular target: T11, GST-NAP(1-166) (Arabidopsis thaliana, UniProt O49255 1-166); conditions: protein: recombinant; tags: GST; chain copies: 2; dsDNA, one strand shown
T11 sequence: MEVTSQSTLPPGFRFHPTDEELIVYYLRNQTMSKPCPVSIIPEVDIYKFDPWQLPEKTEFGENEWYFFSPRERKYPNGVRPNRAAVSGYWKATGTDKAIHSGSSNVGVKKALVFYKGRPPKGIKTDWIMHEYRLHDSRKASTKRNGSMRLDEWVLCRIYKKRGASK
How it was run: as §1

| Sequence | binding signal (GST-ANAC092(1-176)) [E-score] | binding signal (GST-NTL6(1-168)) [E-score] | binding signal (GST-ANAC019 NAC domain) [E-score] | binding signal (GST-ATAF1 NAC domain) [E-score] | binding signal [1] [E-score] | binding signal (GST-NST2(1-184)) [E-score] | binding signal (GST-NTL8 NAC domain) [E-score] | binding signal (GST-SND1(1-203)) [E-score] | binding signal (GST-VND7 NAC domain) [E-score] | binding signal (GST-WRKY1(266-371)) [E-score] | binding signal (GST-VND3 NAC domain) [E-score] | binding signal (GST-ANAC055(1-171)) [E-score] | binding signal (GST-NAP(1-166)) [E-score] |
| --- | --- | --- | --- | --- | --- | --- | --- | --- | --- | --- | --- | --- | --- |
| CCCTCCCC | 0.299 | 0.353 | 0.226 | 0.121 | 0.308 | 0.169 | 0.336 | 0.405 | 0.198 | 0.0672 |  |  |  |
| TGACTCAA |  | 0.118 |  | 0.0764 | 0.131 |  |  | 0.0975 |  | 0.419 | 0.113 |  |  |
| AAGGTAAG | 0.0968 | 0.306 | 0.175 | 0.11 | 0.225 | 0.144 | 0.402 | 0.2 |  |  | 0.113 |  |  |
| GTCAACAA |  | 0.0834 |  | 0.191 | 0.136 | 0.101 | 0.0573 | 0.177 | 0.07 | 0.478 |  | 0.163 | 0.075 |
| ACCGTCAA |  |  | 0.156 |  | 0.117 |  |  | 0.148 |  | 0.41 | 0.126 |  | 0.092 |
| CAGGGAAA | 0.141 | 0.0693 | 0.115 |  | 0.102 |  | 0.407 | 0.0967 |  |  | 0.0593 |  |  |
| CACGCGAC | 0.421 |  |  |  | 0.462 | 0.161 |  | 0.351 | 0.064 | 0.11 |  |  | 0.0736 |
| CCGTCAAA |  |  | 0.164 |  |  |  |  | 0.148 |  | 0.409 | 0.0953 |  |  |
| ACGCGACC | 0.283 |  | 0.0639 |  | 0.423 | 0.0828 |  | 0.367 | 0.0778 | 0.342 |  |  |  |
| GTCAAGTA |  |  |  | 0.136 | 0.186 |  |  | 0.0698 |  | 0.417 | 0.137 | 0.0988 |  |
| AGCGTCAA | 0.0554 |  |  | 0.0689 | 0.158 | 0.135 | 0.12 | 0.246 | 0.0921 | 0.408 |  |  | 0.0978 |
| ACAGGGAA | 0.128 | 0.239 |  |  |  | 0.0924 | 0.409 | 0.108 |  |  | 0.115 | 0.0748 | 0.0751 |
| GGCGTGTA | 0.4 |  | 0.198 | 0.163 | 0.439 | 0.14 |  | 0.142 |  |  | 0.118 | 0.109 | 0.13 |
| CAGTCAAA | 0.125 | 0.0796 | 0.0978 | 0.11 | 0.0634 |  | 0.104 | 0.124 | 0.0973 | 0.478 |  | 0.063 | 0.0821 |
| GTCAAAAC |  |  |  | 0.178 | 0.11 |  | 0.0569 | 0.148 |  | 0.447 | 0.176 |  | 0.111 |
| GTAGTCAA |  | 0.0675 |  | 0.191 |  | 0.112 |  | 0.0829 |  | 0.478 | 0.134 | 0.168 | 0.0663 |
| CACGCATA | 0.397 |  |  |  | 0.411 | 0.121 |  | 0.18 |  |  | 0.116 | 0.0626 | 0.147 |

— PMC4081100, “A DNA-binding-site landscape and regulatory network analysis for NAC transcription factors in Arabidopsis thaliana”
